Drawing on PubChem BioAssay (NCATS), this text covers Potency and ratio activity, negative = inhibition for 28 compounds.

Inconclusive results are not listed. Values without a mark were called inactive. Calls of active or inactive are those of the source. Unless noted, calls come from the whole dose curve; as a rule, active = well fitted curve in the direction sought with a large enough effect; inconclusive = small, poorly fitted or top-dose-only effect, or another doubt; inactive = no such curve, though single readings can be large; an effect the other way counts as inactive or inconclusive.

Assay [1] concerns the target Voltage-gated inwardly rectifying potassium channel KCNH2 (Homo sapiens) (UniProt Q12809). In words: qHTS Assay for Small Molecule Inhibitors of the Human hERG Channel Activity (AID 588834).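 Note: lower thallium flux fluorescence means stronger hERG block; nearly all actives have a fitted effect of over 50% in size.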 The procedure, abridged: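 Thallium serves as surrogate for K+ influx through BacMam-delivered hERG in U2OS cells. Compounds are added for about 10 minutes after dye loading; stimulation buffer then starts flux, monitored kinetically on FDSS.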

The target in assay [2] is Luciferin 4-monooxygenase (Photinus pyralis) (UniProt P08659). The experiment in a line: Biochemical firefly luciferase enzyme assay for NPC (AID 624030). Note: nearly all actives have a fitted effect of over 70% in size. In outline:
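Direct inhibition of firefly luciferase enzyme (10 nM final, 50 mM Tris Acetate) assessed by luminescence within 5 minutes. Percent activity scaled between DMSO and PTC124 positive control, with concentration-effect curves classified by fit quality and response.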

A short description of assay [3]: S16 Schwann cell viability assay (CellTiter-Glo assay) (AID 624031). Note: nearly all actives have a fitted effect of over 70% in size. The procedure, abridged: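 Cells were seeded at 500-750 per well in phenol red-free DMEM with 10% FBS and left overnight. Compounds or DMSO were pinned in, incubation ran 24 h at 37 °C/5% CO2, then CellTiter-Glo reagent was added and luminescence measured.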
Assay [4] is described as follows: S16 Schwann cell PMP22 intronic element firefly luciferase assay (AID 624032). Note: nearly all actives have a fitted effect of over 30% in size. The procedure, abridged: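 Luciferase reporter of PMP22 intronic-element expression in stably transfected S16 rat Schwann cells, read by ONE-Glo luminescence after 24 h compound exposure at 37 C. Activity scaled between DMSO (0%) and positive-control PTC124; concentration-effect curves quality-classified.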

Assay [5] is described as follows: S16 Schwann cell PMP22 intronic element beta-lactamase assay (AID 624044; calls by dose curve; note: nearly all actives have a fitted effect of over 15% in size;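 for ratio activity, negative = inhibition: 0% = DMSO and -100% = potassium clavulanate positive control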). The settings on record: S16 rat Schwann cells, PMP22 element beta-lactamase FRET, 24 h; ratio activity, negative = inhibition: at 38.3 µM (top of the series) unless noted. The procedure, abridged:
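Beta-lactamase reporter under a PMP22 intronic regulatory element in stable S16 rat Schwann cells; 24 h compound exposure. 460 nm blue signal normalized between DMSO (0%) and potassium clavulanate, with 535 nm FRET tracking viability; curves classed by r2 and response.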
Potency is the fitted concentration of half-maximal effect.

Sequence of Luciferin 4-monooxygenase (Photinus pyralis) (P08659 whole entry, looked up): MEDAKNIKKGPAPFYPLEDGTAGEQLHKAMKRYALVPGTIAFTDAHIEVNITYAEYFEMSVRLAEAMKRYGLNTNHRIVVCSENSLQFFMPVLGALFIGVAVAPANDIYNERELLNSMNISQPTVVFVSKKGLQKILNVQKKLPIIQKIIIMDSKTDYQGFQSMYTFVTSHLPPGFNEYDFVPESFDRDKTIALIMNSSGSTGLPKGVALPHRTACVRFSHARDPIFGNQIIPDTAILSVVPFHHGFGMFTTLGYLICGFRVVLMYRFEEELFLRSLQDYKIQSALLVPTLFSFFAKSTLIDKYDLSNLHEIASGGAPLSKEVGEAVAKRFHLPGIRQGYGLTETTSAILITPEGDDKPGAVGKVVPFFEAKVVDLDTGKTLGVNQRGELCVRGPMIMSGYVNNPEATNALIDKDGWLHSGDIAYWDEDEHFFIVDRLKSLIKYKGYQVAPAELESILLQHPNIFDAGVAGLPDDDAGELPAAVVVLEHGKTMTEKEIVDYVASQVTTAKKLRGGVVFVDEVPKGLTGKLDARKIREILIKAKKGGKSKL
Sequence of Voltage-gated inwardly rectifying potassium channel KCNH2 (Homo sapiens) (Q12809 whole entry, looked up): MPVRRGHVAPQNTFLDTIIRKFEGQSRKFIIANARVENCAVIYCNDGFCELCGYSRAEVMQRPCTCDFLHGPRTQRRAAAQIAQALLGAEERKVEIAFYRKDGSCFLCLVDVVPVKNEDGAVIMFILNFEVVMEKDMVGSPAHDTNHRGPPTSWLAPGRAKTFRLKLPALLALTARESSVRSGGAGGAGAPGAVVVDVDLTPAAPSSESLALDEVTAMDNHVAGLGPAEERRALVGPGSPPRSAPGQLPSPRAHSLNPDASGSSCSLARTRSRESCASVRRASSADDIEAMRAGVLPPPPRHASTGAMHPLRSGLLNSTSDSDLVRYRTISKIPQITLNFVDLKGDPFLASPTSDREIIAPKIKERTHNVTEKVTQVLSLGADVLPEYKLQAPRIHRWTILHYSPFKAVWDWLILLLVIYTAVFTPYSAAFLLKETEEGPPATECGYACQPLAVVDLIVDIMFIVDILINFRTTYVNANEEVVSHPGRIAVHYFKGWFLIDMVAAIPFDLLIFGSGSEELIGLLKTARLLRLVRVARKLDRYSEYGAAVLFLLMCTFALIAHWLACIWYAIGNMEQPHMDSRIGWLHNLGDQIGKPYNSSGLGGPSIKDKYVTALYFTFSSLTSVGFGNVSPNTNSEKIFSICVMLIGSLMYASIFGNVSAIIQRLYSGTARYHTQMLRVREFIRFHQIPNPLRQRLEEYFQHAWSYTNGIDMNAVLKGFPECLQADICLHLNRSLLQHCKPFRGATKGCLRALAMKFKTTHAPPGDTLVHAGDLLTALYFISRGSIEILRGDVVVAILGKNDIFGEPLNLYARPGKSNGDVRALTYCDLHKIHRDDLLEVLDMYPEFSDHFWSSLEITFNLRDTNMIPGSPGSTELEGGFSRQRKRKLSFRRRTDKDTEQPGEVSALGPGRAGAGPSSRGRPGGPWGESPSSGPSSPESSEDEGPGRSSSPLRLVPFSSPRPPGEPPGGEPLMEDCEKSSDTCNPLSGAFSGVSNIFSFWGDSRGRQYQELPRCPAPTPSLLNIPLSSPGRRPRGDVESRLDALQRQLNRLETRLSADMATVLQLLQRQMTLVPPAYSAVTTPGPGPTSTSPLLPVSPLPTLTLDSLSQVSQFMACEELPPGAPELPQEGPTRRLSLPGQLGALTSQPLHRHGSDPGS

As for `CCC(C(=O)NC(N)=O)c1ccccc1` (stereo not given), the Potency result in assay [1], in assay [2], in assay [3] and in assay [4] was “inactive” throughout. Also, the ratio activity, negative = inhibition in assay [5] was 8.54%.
Turning to `O=C(O)/C=C/c1ccccc1`, the Potency result in assay [1], in assay [2], in assay [3] and in assay [4] was “inactive” in each case. Moreover, the ratio activity, negative = inhibition in assay [5] is -0.672%.
Regarding `OC/C=C/c1ccccc1`, the Potency entry in assay [1], in assay [2], in assay [3] and in assay [4] was “inactive” in each case. Besides, the ratio activity, negative = inhibition in assay [5] is -1.9%.
As for `CN1CCc2c(c3ccccc3n2Cc2ccccc2)C1`, the Potency in assay [1] was 5.01 µM (active). Moreover, the Potency entry in assay [2], in assay [3] and in assay [4] was “inactive” throughout. The ratio activity, negative = inhibition in assay [5] was -4.6% [at 17.1 µM].
With `Cc1cc(=O)c(C(=O)N[C@@H](C(=O)N[C@@H]2C(=O)N3C(C(=O)O)=C(CSc4nnnn4C)CS[C@H]23)c2ccc(O)cc2)c[nH]1`, the Potency entry in assay [1], in assay [2], in assay [3] and in assay [4] was “inactive” throughout. Further, the ratio activity, negative = inhibition in assay [5] was 0.254%.
For the compound `CC/C(=C(/CC)c1ccc(OP(=O)(O)O)cc1)c1ccc(OP(=O)(O)O)cc1`, the Potency entry in assay [1], in assay [2], in assay [3] and in assay [4] was “inactive” throughout. The ratio activity, negative = inhibition in assay [5] is 2.34%.
With `O=C1NCCN1c1ncc([N+](=O)[O-])s1`, the Potency result in assay [1], in assay [2], in assay [3] and in assay [4] was “inactive” in each case. Moreover, the ratio activity, negative = inhibition in assay [5] is 1.39% [at 17.1 µM].
As for `N=C(N)n1cccn1`, the Potency result in assay [1], in assay [2], in assay [3] and in assay [4] was “inactive” each time. In addition, in assay [5], the ratio activity, negative = inhibition was -0.887%.
Consider `CC(=O)Nc1ccc(NC(=S)NC(=O)c2ccc(C(C)(C)C)cc2)cc1`, for which the Potency is 8.91 µM (active) in assay [1] and 7.94 µM (active) in assay [5]. In addition, the Potency entry in assay [2], in assay [3] and in assay [4] was “inactive” in each case.
As to `CC(C)NCC(O)COc1ccccc1-n1cccc1` (stereo not given), the Potency in assay [1] is 14.1 µM (active). Also, the Potency result in assay [2], in assay [3] and in assay [4] was “inactive” each time. Also, the ratio activity, negative = inhibition in assay [5] was -5.07%.
In the case of `O=C1c2ccccc2CN2C(=O)c3ccccc3CN12`, the Potency entry in assay [1], in assay [2], in assay [3] and in assay [4] was “inactive” in each case. Besides, the ratio activity, negative = inhibition in assay [5] was 0.507%.
Take `CC(C)c1nc(N(C)S(C)(=O)=O)nc(-c2ccc(F)cc2)c1/C=C/C(O)CC(O)CC(=O)O` (stereo not given): the Potency in assay [1] is 14.1 µM (active). The Potency entry in assay [2], in assay [3] and in assay [4] was “inactive” throughout. For the same compound, the ratio activity, negative = inhibition in assay [5] is 3.3%.
As for `O=C(NNCS(=O)(=O)O)c1ccncc1`, the Potency entry in assay [1], in assay [2], in assay [3] and in assay [4] was “inactive” each time. For the same compound, the ratio activity, negative = inhibition in assay [5] was -19.9% (active).
As to `CCCCCCCCCCCC(=O)OCC(O)CO` (stereo not given), the Potency entry in assay [1], in assay [2], in assay [3] and in assay [4] was “inactive” each time. Further, the ratio activity, negative = inhibition in assay [5] was 1%.
With `CCCc1nc(C(C)(C)O)c(C(=O)OCc2oc(=O)oc2C)n1Cc1ccc(-c2ccccc2-c2nn[nH]n2)cc1`, the Potency result in assay [1], in assay [2], in assay [3] and in assay [4] was “inactive” each time. Moreover, the ratio activity, negative = inhibition in assay [5] was 0.293%.
Turning to `OC1OC[C@@H](O)[C@H](O)[C@@H]1O` (stereo not given in full), the Potency entry in assay [1], in assay [2], in assay [3] and in assay [4] was “inactive” throughout. Moreover, the ratio activity, negative = inhibition in assay [5] was 0.472%.
Consider `CCOC(=O)[C@@H](N)CS`, for which the Potency result in assay [1], in assay [2] and in assay [3] was “inactive” in each case. Moreover, the Potency in assay [4] was 0.0573 µM (active). Also, the ratio activity, negative = inhibition in assay [5] is -2.51%.
In the case of `C=CCCCCCCCCC(=O)OC`, the Potency entry in assay [1], in assay [2], in assay [3] and in assay [4] was “inactive” throughout. In addition, the ratio activity, negative = inhibition in assay [5] was -14.3%.
Take `CCCOc1cc(N)ccc1C(=O)OCCN(CC)CC`: the Potency entry in assay [1], in assay [2], in assay [3] and in assay [4] was “inactive” throughout. Further, the ratio activity, negative = inhibition in assay [5] was 1.14% [at 17.1 µM].
For `O=C(O)c1cc(N=Nc2ccc(O)c(C(=O)O)c2)ccc1O`, the Potency result in assay [1], in assay [3] and in assay [4] was “inactive” in each case. Also, the Potency in assay [2] is 9.07 µM (active). In assay [5], the ratio activity, negative = inhibition was -0.669%.
With `CC(=O)c1ccc2c(c1)N(CCCN1CCN(CCO)CC1)c1ccccc1S2`, the Potency in assay [1] is 7.08 µM (active); in assay [3], 28.7 µM (active); in assay [4] it was 16.1 µM (active). Moreover, in assay [2], the Potency result is “inactive”. Further, the ratio activity, negative = inhibition in assay [5] is -15.1%.
As for `CCc1ccc(S(=O)(=O)O)cc1`, the Potency entry in assay [1], in assay [2], in assay [3] and in assay [4] was “inactive” in each case. Moreover, the ratio activity, negative = inhibition in assay [5] is -9.66%.
For `CC(=O)Nc1ccc(OC(=O)c2ccccc2O)cc1`, the Potency entry in assay [1], in assay [3] and in assay [4] was “inactive” in each case. The Potency in assay [2] was 25.6 µM (active). In addition, the ratio activity, negative = inhibition in assay [5] was 1.52%.
As for `C=CCOc1ccc(CC(=O)O)cc1Cl`, the Potency entry in assay [1], in assay [2], in assay [3] and in assay [4] was “inactive” in each case. In addition, in assay [5], the ratio activity, negative = inhibition was -6.65%.
For the compound `CCCC(CCC)C(=O)OC1C[C@H]2CC[C@@H](C1)[N+]2(C)C` (stereo not given in full), the Potency entry in assay [1], in assay [2], in assay [3] and in assay [4] was “inactive” in each case. Moreover, in assay [5], the ratio activity, negative = inhibition is 6.3%.
Take `COc1ccc2c(=O)c(C)c(-c3ccccc3)oc2c1CN(C)C`: the Potency result in assay [1], in assay [2], in assay [3] and in assay [4] was “inactive” throughout. For the same compound, in assay [5], the ratio activity, negative = inhibition is -18.3%.
On to `O=P(O)(O)OP(=O)(O)OP(=O)(O)O`, for which the Potency result in assay [1], in assay [2], in assay [3] and in assay [4] was “inactive” throughout. Also, the ratio activity, negative = inhibition in assay [5] is -5.37%.
For `[O]=[Bi][O][Bi]=[O]`, the Potency entry in assay [1], in assay [2], in assay [3] and in assay [4] was “inactive” throughout. Moreover, the ratio activity, negative = inhibition in assay [5] is 3.6%.
